This is part of a sample that, as a whole, favours compounds with a hit. Of some 83,000 tested, about 20% had one in any assay.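 The endpoint reported here, percent growth, reads 100 for growth as untreated, 0 for no net growth and -100 for all cells dead.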 Calls of active or inactive are those of the source. The calls were made as follows: active = growth percent below 10; inactive = the rest.
Legend:
Assay in all cases: NCI-60 one-dose screen, 48 h (100 = growth as untreated, 0 = no growth, -100 = all killed)
Conditions in all cases: 10 µM unless noted
[1] = test system: SN12C renal
[2] = test system: UO-31 renal
[3] = test system: TK-10 renal
[4] = test system: ACHN renal
[5] = test system: CAKI-1 renal
[6] = test system: A498 renal
[7] = test system: MOLT-4 leukemia
[8] = test system: CCRF-CEM leukemia
[9] = test system: EKVX NSCLC

Measured: growth

COc1cc(C(=O)c2cc3c(cc2C)OCO3)cc(OC)c1OC
active: [6] -2.13%
inactive: [1] 32.4% | [2] 44.8% | [3] 62.8% | [4] 36.3% | [5] 13.5% | [7] 23.1%

CCn1cnc(C[C@H](NC(=O)[C@H](CCCCNC(=O)Nc2cc(C(F)(F)F)cc(C(F)(F)F)c2)NC(=O)Nc2cc(C(F)(F)F)cc(C(F)(F)F)c2)C(=O)OC)c1
inactive: [2] 49.4% [100 µM] | [5] 68.4% [100 µM]
active: [1] -6.45% [100 µM] | [3] -36.5% [100 µM] | [4] -40.4% [100 µM] | [6] -52.4% [100 µM] | [7] -33.8% [100 µM]

COc1ccc(-c2cc(-c3cccnc3)nc3sc(C(=O)Nc4ccccc4)c(N)c23)cc1OC
inactive: [1] 57.2% | [2] 32.2% | [4] 41.1% | [5] 46.7% | [6] 65.1% | [8] 36.9% | [7] 32.1%

COc1ccccc1NC(=O)c1sc2nc3c(cc2c1N)C(=O)CCC3
active: [6] -5.03%
inactive: [1] 70.2% | [2] 70.5% | [4] 70.4% | [5] 52.7% | [8] 67.7% | [7] 89.6%

COc1cccc(N2CCN(CC(=O)N3CCN(c4nnc(-c5ccc(Cl)cc5)c(-c5ccc(Cl)cc5)n4)CC3)CC2)c1
inactive: [9] 57% | [1] 76.7% | [3] 93.8% | [4] 57.1% | [5] 92.2% | [6] 55.4% | [8] 43.2% | [7] 28.4%

From PubChem BioAssay (NCI)
